Efflux pump mplx = blocks antifungal efflux pumps in multiplex yeast assay | S. cerevisiae Candida pump triplex, Nile Red efflux | inhibition, % at 10 µM | 0.44% of 330,000 active;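 active = plate passing quality check with inhibition over a set limit, or well fluorescence over plate mean plus 4 SD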;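 also: Nile Red retained in pooled yeast measured as flow cytometry median fluorescence; 0% = buffer negative control and 100% = Enniatin B positive control; higher means more Nile Red kept so more efflux inhibition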
ATG4B inhibitor = blocks human ATG4B protease cleavage of LC3 substrate; Q9Y4P1; ATG4B cleavage of LC3-PLA2, NBD-HPC fluorescence, 1 h; inhibition, % at 8.33 µM; 0.51% of 340,000 active; in the data active = inhibition above about 40%
Target sequence (Q9Y4P1 whole entry, looked up): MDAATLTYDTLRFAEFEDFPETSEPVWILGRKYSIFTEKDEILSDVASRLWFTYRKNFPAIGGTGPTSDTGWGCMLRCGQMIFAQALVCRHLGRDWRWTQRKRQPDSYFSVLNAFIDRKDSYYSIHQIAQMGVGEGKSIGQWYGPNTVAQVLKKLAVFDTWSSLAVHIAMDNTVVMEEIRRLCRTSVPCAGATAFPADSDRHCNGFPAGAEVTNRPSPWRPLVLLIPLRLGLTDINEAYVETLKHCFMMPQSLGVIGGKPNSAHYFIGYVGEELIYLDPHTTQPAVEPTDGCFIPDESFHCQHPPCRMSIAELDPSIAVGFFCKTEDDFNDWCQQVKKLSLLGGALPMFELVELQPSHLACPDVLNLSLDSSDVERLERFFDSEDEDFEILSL
Mot1-301 SUMO = inhibitors of SUMOylation pathway: yeast Mot1-301 growth rescue; growth rescue, % at 18.8 µM; S. cerevisiae Mot1-301 growth rescue, ATP luminescence, 38.5C; percent above DMSO median, 100 means doubled; 1% of 320,000 active;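 active = every valid replicate shows activation above 250% relative to neutral control wells; inactive = the rest, any valid replicate at or below 250%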;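 also: OY570 slx delta 5 strain wells were the positive control but not used for scaling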
AI-2 QS modul = Vibrio harveyi AI-2 quorum sensing modulation; Vibrio harveyi JMH597 AI-2 luminescence/OD600 ratio, 9 h; stronger effect = lower value; strain lacks LuxN and CqsS sensors; 0 = neutral-control median; activity change, % at 7.5 µM; 0.4% of 300,000 active; AID 2094; in the data active = activity change below about -75%, passing the limit was not always enough; inconclusive = no clear call, values can overlap the other calls;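 also: luminescence divided by OD600 gain over 9 h not by final OD600 alone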
V-ATPase pHluor = yeast V-ATPase proton transport regulation by pHLuorin. response, % at 10 µM. 0.37% of 350,000 active. S. cerevisiae, pHLuorin cytosolic pH fluorescence; in the data active = response mostly above about 7.3%, no sharp cut-off; inactive = mostly below about 5.4%; also: actives read high
ATG4B confirm = confirmation of human ATG4B inhibitors. 92% of 320 active. AID 504757. ATG4B protease fluorescent substrate cleavage assay. shares compounds with ATG4B inhibitor. inhibition, % at 8.33 µM; in the data active = inhibition above about 39%
PLA2 ctr = counter-screen for ATG4B inhibitors: human phospholipase A2; shares compounds with ATG4B inhibitor; purified PLA2, NBD-C6-HPC fluorescence, 45 min; inhibition, % at 8.33 µM; 66% of 1,600 active; in the data active = inhibition above about 50%
Target sequence (P04054 whole entry, looked up): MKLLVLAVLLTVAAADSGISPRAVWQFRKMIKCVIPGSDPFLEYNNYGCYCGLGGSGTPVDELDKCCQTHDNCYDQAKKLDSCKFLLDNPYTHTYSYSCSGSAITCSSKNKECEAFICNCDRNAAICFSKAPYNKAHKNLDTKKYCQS
* hit, by the source's call. Shown are actives, neighbours in structure and some others; about 2.5% of the full set was active somewhere.

Screening O=C(CNCCC1=CCCCC1)Nc1ccccc1N1CCCCC1 returned Efflux pump mplx 0, ATG4B inhibitor 49*, Mot1-301 SUMO -10, AI-2 QS modul 10, V-ATPase pHluor 1 and PLA2 ctr 53*.
`CCOc1cc(/C=C2/SC(=O)N(CC(=O)N3CCc4ccccc4C3)C2=O)ccc1OCC(=O)O` gave Efflux pump mplx 0, ATG4B inhibitor 56*, Mot1-301 SUMO 66, AI-2 QS modul 32, V-ATPase pHluor 3, ATG4B confirm 67* and PLA2 ctr 45.
For NC(=O)C1Cc2ccccc2CN1C(=O)c1nn(Cc2ccccc2)c(=O)c2ccccc12 (configuration not stated) the results were Efflux pump mplx 0, ATG4B inhibitor 41*, Mot1-301 SUMO -1, V-ATPase pHluor 6 and PLA2 ctr 61*.
For CSc1nsc(SC)c1C(=O)Nc1ccc(C(C)(C)C)cc1 the results were Efflux pump mplx 0, ATG4B inhibitor 2, Mot1-301 SUMO -4, AI-2 QS modul 90 and V-ATPase pHluor 2.
Screening COC(=O)C1=C(C)N(Cc2ccccc2)C(=NCc2ccccc2)N[C@H]1c1cccc(F)c1 returned Efflux pump mplx 0, ATG4B inhibitor -3, Mot1-301 SUMO 104, AI-2 QS modul 4 and V-ATPase pHluor -4.
For S=C(NCCCCc1ccccc1)NCc1ccccc1 the results were Efflux pump mplx 0, ATG4B inhibitor 63*, Mot1-301 SUMO 4, AI-2 QS modul -20, V-ATPase pHluor 1 and PLA2 ctr 70*.
Screening Nc1nn(-c2ccccc2)c(N)c1N=Nc1ccccc1 returned Efflux pump mplx 2, ATG4B inhibitor 45*, Mot1-301 SUMO 2, AI-2 QS modul -57, V-ATPase pHluor 2, ATG4B confirm 64* and PLA2 ctr 42.
CC(=O)c1cccc(NC(=O)NC2CCCc3ccccc32)c1 (configuration not stated) was read as Efflux pump mplx 0, ATG4B inhibitor 53*, Mot1-301 SUMO 4, AI-2 QS modul 1, V-ATPase pHluor 9 and PLA2 ctr 67*.
Screening CC(=O)c1ccc(S(=O)(=O)N2CCN(C(=O)CN3C(=O)NC4(CCCC4)C3=O)CC2)cc1 returned Efflux pump mplx 0, ATG4B inhibitor 7, Mot1-301 SUMO 19, AI-2 QS modul -7 and V-ATPase pHluor -2.
Nc1nc(SCc2nnc(SCC(=O)O)n2-c2ccccc2)nc2sc3c(c12)CCCC3 was read as Efflux pump mplx 0, ATG4B inhibitor 46*, Mot1-301 SUMO 91, AI-2 QS modul 17, V-ATPase pHluor -4 and PLA2 ctr 63*.
Oc1ccc(-c2csc(Nc3ccc4c(c3)OCO4)n2)c(O)c1 was read as ATG4B inhibitor 42*, V-ATPase pHluor 1 and PLA2 ctr 59*.
Screening Cc1cccc(C(=O)Nc2sc(-c3ccccc3)cc2C(=O)O)c1 returned Efflux pump mplx 0, ATG4B inhibitor 68*, Mot1-301 SUMO -19, AI-2 QS modul 26, V-ATPase pHluor -1 and PLA2 ctr 75*.
`O=C1NC(=S)S/C1=C\c1cc2ccccc2nc1N1CCCCC1` gave Efflux pump mplx 0, ATG4B inhibitor 65*, Mot1-301 SUMO -14, AI-2 QS modul 17, V-ATPase pHluor 7 and PLA2 ctr 79*.
`O=C1CC(=O)C(n2cncn2)C(c2c(F)cccc2Cl)C1` (configuration not stated) gave Efflux pump mplx 0, ATG4B inhibitor -8, Mot1-301 SUMO -14, AI-2 QS modul 25 and V-ATPase pHluor -5.
`CC(=O)C1CCN(Cc2ccccc2)CC1` gave Efflux pump mplx 0, ATG4B inhibitor -11, Mot1-301 SUMO -6, AI-2 QS modul 5 and V-ATPase pHluor -6.
`O=c1[nH]c(C2CCN(S(=O)(=O)c3ccccc3F)CC2)nc2c1nnn2Cc1ccc(F)cc1` gave Efflux pump mplx 0, ATG4B inhibitor -18, Mot1-301 SUMO -5 and V-ATPase pHluor -4.
For CSCC(C)N1CCC(n2nccc2NC(=O)CCCc2ccccc2)CC1 (configuration not stated) the results were Efflux pump mplx 0, ATG4B inhibitor -6, Mot1-301 SUMO 1, AI-2 QS modul 20 and V-ATPase pHluor -2.
For C/C(=N/Nc1ccc([N+](=O)[O-])cc1)c1c[nH]c2ccccc12 the results were Efflux pump mplx 0, ATG4B inhibitor 46*, Mot1-301 SUMO 149, AI-2 QS modul -12, V-ATPase pHluor -2 and PLA2 ctr 50.
`CC(C)n1cc(CN2CCN(CCc3ccccc3)C(CCO)C2)cn1` (configuration not stated) gave Efflux pump mplx 0, ATG4B inhibitor -1, Mot1-301 SUMO -7, AI-2 QS modul 35 and V-ATPase pHluor 1.
Screening CC(C)c1ccccc1NC(=O)COC(=O)c1c2c(nc3ccccc13)CCN(Cc1ccccc1)C2 returned Efflux pump mplx 0, ATG4B inhibitor 46*, Mot1-301 SUMO 2, AI-2 QS modul 27, V-ATPase pHluor -1 and PLA2 ctr 58*.
`CC1=C(C(=O)N(C)C)CC(CC(=O)NCCCCc2ccccc2)C(=O)N1Cc1ccccc1` (configuration not stated) gave V-ATPase pHluor 0.
C=CCn1c(SCc2nc3scc(-c4ccccc4)c3c(=O)[nH]2)nnc1-c1ccccc1F was read as Efflux pump mplx 0, ATG4B inhibitor 46*, Mot1-301 SUMO 210, AI-2 QS modul 14, V-ATPase pHluor -2, ATG4B confirm 62* and PLA2 ctr 42.
For O=C(O)CCCNC(=O)c1ccc(NC(=O)Cc2ccc(Cl)cc2)cc1 the results were Efflux pump mplx 0, ATG4B inhibitor 5, Mot1-301 SUMO -14, AI-2 QS modul 11 and V-ATPase pHluor -1.
Screening Cc1cccc(N2CCN(S(=O)(=O)c3ccc4c(c3)CCN4C(=O)CCC(=O)O)CC2)c1C returned Efflux pump mplx 0, ATG4B inhibitor 41*, Mot1-301 SUMO 15, V-ATPase pHluor -1 and PLA2 ctr 30.
For CCCc1cc(C(=O)N(C2CCCCC2)C2CCCCC2)no1 the results were Efflux pump mplx 0, ATG4B inhibitor 60*, Mot1-301 SUMO 9, AI-2 QS modul 4, V-ATPase pHluor -4 and PLA2 ctr 72*.
Screening COC(=O)c1ccc(CSc2nnc(-c3c[nH]c4ccccc34)n2C)o1 returned Efflux pump mplx 0, ATG4B inhibitor 1, Mot1-301 SUMO 162, AI-2 QS modul 1 and V-ATPase pHluor -4.
Screening FC(F)(F)c1cccc(Oc2nc(-c3ccccc3)nnc2C(F)(F)F)c1 returned Efflux pump mplx 0, ATG4B inhibitor 2, Mot1-301 SUMO -10, AI-2 QS modul 12 and V-ATPase pHluor 1.
`N#Cc1c(NC(=O)Cn2c(=O)oc3ccccc32)oc(-c2ccccc2)c1-c1ccccc1` gave Efflux pump mplx 0, ATG4B inhibitor 50*, Mot1-301 SUMO 268, AI-2 QS modul 35, V-ATPase pHluor -3 and PLA2 ctr 58*.

Assay outcomes: PubChem BioAssay, several laboratories
